Measurements reported in PubChem BioAssay (NCI).
This is part of a sample that, as a whole, favours compounds with a hit. Of some 83,000 tested, about 20% had one in any assay.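 Values shown are percent growth following 48 h exposure of cells in 96-well plates to a single concentration of compound; below 10 was considered active.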 Activity calls are given as the source filed them.

Key:
Assay in all cases: NCI-60 one-dose screen, 48 h (100 = growth as untreated, 0 = no growth, -100 = all killed)
Details in all cases: 10 µM unless noted
[1] = tested on: NCI-H23 lung
[2] = tested on: NCI-H226 lung
[3] = tested on: NCI-H322M lung
[4] = tested on: HOP-62 NSCLC
[5] = tested on: NCI-H460 lung
[6] = tested on: HOP-92 NSCLC
[7] = tested on: NCI-H522 lung
[8] = tested on: A549/ATCC NSCLC
[9] = tested on: 786-0 renal
[10] = tested on: COLO 205 colon
[11] = tested on: DU-145 prostate
[12] = tested on: K-562 leukemia
[13] = tested on: MALME-3M melanoma
[14] = tested on: MDA-MB-231 breast
[15] = tested on: RXF 393 renal
[16] = tested on: SF-268 CNS
[17] = tested on: SF-295 CNS
[18] = tested on: SF-539 CNS
[19] = tested on: UACC-257 melanoma
[20] = tested on: M14 melanoma

Measured: growth

COP(=O)(OC)c1nnn(-c2cccc([N+](=O)[O-])c2)c1C
inactive: [1] 107% | [2] 120% | [3] 114% | [4] 110% | [5] 104% | [6] 119% | [7] 90.3% | [8] 111% | [9] 103% | [10] 122% | [11] 111% | [12] 102% | [13] 105% | [14] 113% | [15] 118% | [16] 98.2% | [17] 111% | [18] 93.3% | [19] 105% | [20] 104%

COc1cc2c(c(OC)c1OC)C(=O)CC(c1cccc(NC(=O)c3ccccc3Br)c1)O2 (configuration not stated)
inactive: [1] 98.4% | [2] 84.8% | [3] 96% | [4] 97.4% | [5] 90.4% | [6] 65.2% | [7] 66.7% | [8] 88.1% | [9] 103% | [10] 116% | [11] 97.1% | [12] 70.2% | [13] 105% | [14] 98.6% | [15] 99.4% | [16] 90.5% | [17] 92.5% | [18] 96.5% | [19] 90.1% | [20] 97.8%

C=C1C(=O)O[C@H]2[C@H]1CC/C(CNC(=O)c1cc3ccccc3[nH]1)=C\CC[C@@]1(C)O[C@@H]21
active: [1] -42.3% | [2] -42.9% | [4] 9.39% | [5] -19.7% | [6] -51.1% | [7] -75.4% | [8] 9.2% | [9] -67.3% | [10] -83.3% | [11] -87.7% | [12] -20.6% | [13] -28.9% | [14] -46.6% | [15] -76% | [16] -27.3% | [18] -77.1% | [19] -49.2% | [20] -57.1%
inactive: [3] 63.8% | [17] 42.3%

O=C1/C(=C/c2ccccc2[N+](=O)[O-])COc2ccc(O)cc21
active: [7] -40.8% | [9] -41.3% | [10] -32.6% | [13] -56.9% | [14] -16.2% | [15] -9.95% | [18] -49.9% | [19] 0.865% | [20] -10.9%
inactive: [1] 18.8% | [2] 66.4% | [3] 60.9% | [4] 29.1% | [5] 29% | [6] 40% | [8] 54.1% | [11] 18.1% | [12] 14.8% | [16] 58.8% | [17] 81.1%

COc1ccc(C2=NN(C(C)=O)C(c3ccc(Oc4ccnc5cc(Cl)ccc45)c(OC)c3)C2)cc1 (configuration not stated)
inactive: [1] 65.9% | [3] 26.7% | [4] 27.6% | [5] 30.7% | [8] 44.6% | [9] 23.9% | [10] 47.7% | [11] 59.8% | [12] 68.6% | [13] 52.8% | [14] 41.9% | [15] 23% | [16] 76% | [17] 49.5% | [19] 70.5% | [20] 71.8%
active: [2] -0.374% | [6] -1.54% | [18] 2.73%

CC(C)CN1CC(C(=O)Nc2ccc3c(c2)-c2ccccc2C3)CC1=O (configuration not stated)
inactive: [1] 81% [50 µM] | [2] 64.9% [50 µM] | [3] 69.6% [50 µM] | [4] 50.7% [50 µM] | [5] 81.8% [50 µM] | [6] 58.5% [50 µM] | [8] 78.7% [50 µM] | [9] 70.7% [50 µM] | [10] 87.7% [50 µM] | [11] 80% [50 µM] | [12] 64.7% [50 µM] | [13] 58.7% [50 µM] | [14] 55.9% [50 µM] | [15] 79.7% [50 µM] | [16] 60.8% [50 µM] | [17] 76.1% [50 µM] | [18] 72% [50 µM] | [19] 39.9% [50 µM] | [20] 77.4% [50 µM]

Cn1cc(-c2nn3cc(-c4ccccc4)nc3s2)c2ccccc21
inactive: [1] 79.2% | [2] 69.5% | [3] 71% | [4] 61.4% | [5] 79.9% | [6] 71.9% | [8] 66.1% | [9] 99.4% | [10] 73.7% | [11] 99.2% | [12] 29.3% | [13] 55.3% | [14] 67.3% | [15] 89.3% | [16] 81.2% | [17] 78.9% | [18] 78% | [19] 76.9% | [20] 51.5%
